Assay [1] is described as follows: NCI Yeast Anticancer Drug Screen. Data for the rad50 strain (AID 155).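 Further: 0% = growth of vehicle-only cultures of the same strain.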 The note with it: S. cerevisiae rad50 strain growth inhibition; at 50.0 µM; stronger effect = higher value. The method, boiled down:
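Growth of the mutant yeast was measured after compound exposure and referenced to vehicle-treated cultures.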

Assay [2] in a line: NCI Yeast Anticancer Drug Screen. Data for the mec2-1 strain (AID 157). Particulars: S. cerevisiae mec2-1 strain, at 50.0 µM, stronger effect = higher value. The method, boiled down:
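Compounds were applied to mec2-1 yeast cells. Their growth was then compared with that of vehicle-treated cultures to give growth inhibition.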

Assay [3] is described as follows: NCI Yeast Anticancer Drug Screen. Data for the sgs1 mgt1 strain (AID 161).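 Further: 0% = growth of cultures given vehicle only.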 Particulars: S. cerevisiae sgs1 mgt1 strain, at 50.0 µM, stronger effect = higher value. In a few lines: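 Compounds are added to genetically altered yeast, and growth is compared with cultures given vehicle alone to give percent inhibition.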
Assay [4] in a line: NCI Yeast Anticancer Drug Screen. Data for the cln2 rad14 strain (AID 165).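 Further: 0% = growth equal to vehicle treated cultures.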 The note with it: S. cerevisiae cln2 rad14 strain, at 50.0 µM, stronger effect = higher value. The method, boiled down:
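Strain: cln2 rad14 yeast, altered in cell cycle control and DNA damage repair. Read-out: growth inhibition vs vehicle.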

A short description of assay [5]: NCI Yeast Anticancer Drug Screen. Data for the bub3 strain (AID 167). The note with it: S. cerevisiae bub3 mutant strain, at 50.0 µM, stronger effect = higher value. In a few lines: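 Whole-cell yeast assay. The mutant strain was incubated with compounds, and growth inhibition was determined by comparison with vehicle-treated cells.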
The nature of assay [6]: NCI Yeast Anticancer Drug Screen. Data for the mlh1 rad18 strain (AID 175). The note with it: S. cerevisiae mlh1 rad18 strain growth inhibition; at 50.0 µM; stronger effect = higher value. In a few lines:
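A repair-deficient yeast strain is exposed to test compound, and growth is scored relative to vehicle-treated controls.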

Structures are written as SMILES. Several values for one entry are separate records, joined by “and”; a condition that tells them apart may be missing. Identical values can stand only once. About 79,000 compounds went through this panel and 15% of them were active in at least one assay; those are over-represented in the sample as a whole. More than one record can exist for a structure, and the calls need not agree. Activity calls are given as the source filed them. No stated cut-off is given here; in the data, active means growth inhibition above about 70%; inactive means the rest.

Data on 16 compounds can be found in PubChem BioAssay (NCI).

`CS[P+]1(C)C=C(N2CCOCC2)CC1` (stereo unspecified): the growth inhibition was 37.4% (inactive) in assay [1]; 15.2% (inactive) in assay [2]; 0.6% (inactive) in assay [3]; -8% (inactive) in assay [4]; 8.8% (inactive) in assay [5]; 10.3% (inactive) in assay [6].

Consider `COP(=O)(OC)OC.COP(=O)(OC)OC.COP(=O)(OC)OC.COP(=O)(OC)OC.COP(=O)(OC)OC.COP(=O)(OC)OC.[Mn+2].[O-][Cl+3]([O-])([O-])O`, for which the growth inhibition in assay [1] is 43% (inactive); in assay [2], -35% (inactive); in assay [3], -17.1% (inactive); in assay [4], -14.9% (inactive); in assay [5], -18.2% (inactive); in assay [6] it was -9% (inactive).

Take `C(=Nc1ccccc1)C1CCCC[N-]1.C(=Nc1ccccc1)C1CCCC[N-]1.[Cu+2].[O-][Cl+3]([O-])([O-])O` (stereo unspecified): the growth inhibition is 90.5% (active) in assay [1]; 83.6% (active) in assay [2]; 65% (inactive) in assay [3]; 92.5% (active) in assay [4]; 74.2% (active) in assay [5]; 88% (active) in assay [6].

Turning to `O=C1NC(=O)C2(OC3c4ccccc4C=CN3C3=C2C(=O)CCC3)C(=O)N1` (stereo unspecified), the growth inhibition in assay [1] is 11.5% (inactive); in assay [2] it was 1.8% (inactive); in assay [3] it was -6.1% (inactive); in assay [4] it was 52.4% (inactive); in assay [5] it was 10.1% (inactive); in assay [6] it was 7.4% (inactive).

On to `COc1cc2c(cc1OC)C13CCN4CC5=CCOC(CC(=O)O)C(C5CC41)C3N2` (stereo unspecified), for which the growth inhibition in assay [1] was 14.2% (inactive) and -40.6% (inactive); in assay [2], 26.1% (inactive) and -27.1% (inactive); in assay [3], 47.1% (inactive) and -32.6% (inactive); in assay [4], 91.8% (active) and 10.6% (inactive); in assay [5], -18.6% (inactive) and -38.2% (inactive); in assay [6], 3.35% (inactive) and -34.1% (inactive).

Take `C(=C/[PH+](c1ccccc1)c1ccccc1)/[PH+](c1ccccc1)c1ccccc1.C(=C/[PH+](c1ccccc1)c1ccccc1)/[PH+](c1ccccc1)c1ccccc1.C(=C/[PH+](c1ccccc1)c1ccccc1)/[PH+](c1ccccc1)c1ccccc1.[Pt]`: the growth inhibition in assay [1] is 8.65% (inactive); in assay [2] it was 17.6% (inactive); in assay [3] it was 36% (inactive); in assay [4], 36.9% (inactive); in assay [5], 13.8% (inactive); in assay [6], 36.5% (inactive).

Regarding `CC1CCC2N(C1)CC1C3(O)CC45OC6(O)C(O)CCC4(C)C6CCC5C3(O)CC(O)C1(O)C2(C)O` (stereo unspecified), the growth inhibition in assay [1] was -19.9% (inactive) and -2.1% (inactive); in assay [2], -17.9% (inactive) and -31.1% (inactive); in assay [3], -2.9% (inactive) and -17.4% (inactive); in assay [4], -21.6% (inactive) and 9.15% (inactive); in assay [5], -31.2% (inactive) and -0.4% (inactive); in assay [6] it was 6.5% (inactive) and -15.3% (inactive).

On to `CCOP(=O)(CC)C(Cl)(Cl)Cl` (stereo unspecified), for which the growth inhibition in assay [1] was 2.4% (inactive); in assay [2] it was -18.5% (inactive); in assay [3] it was -5.95% (inactive); in assay [4] it was -24.1% (inactive); in assay [5], 6.05% (inactive); in assay [6], -2.2% (inactive).

With `COP(=O)(CC(=O)CCCCC1OCCO1)OC`, the growth inhibition in assay [1] is 2.25% (inactive); in assay [2], 0% (inactive); in assay [3], 1.3% (inactive); in assay [4] it was -22.8% (inactive); in assay [5] it was -5.3% (inactive); in assay [6], -4.85% (inactive).

In the case of `CCCCN(CCCC)CC(O)c1ccc(Cl)c(Cl)c1` (stereo unspecified), the growth inhibition is -1.5% (inactive) in assay [1]; -21.3% (inactive) in assay [2]; 28.9% (inactive) in assay [3]; 41.3% (inactive) in assay [4]; 18% (inactive) in assay [5]; 7.75% (inactive) in assay [6].

`Cc1nc(N)sc1S(=O)(=O)F`: the growth inhibition in assay [1] is -41.9% (inactive); in assay [2] it was -29.7% (inactive); in assay [3], -21.6% (inactive); in assay [4], -14.1% (inactive); in assay [5], -29.4% (inactive); in assay [6] it was -5.15% (inactive).

For `CCCCCCCCCCC(O)C1CCC(C(O)CCC(O)C2CCC(CCCCCCC[C@H](O)CC3=C[C@@H](C)OC3=O)O2)O1` (stereo partly specified), the growth inhibition in assay [1] was 31.4% (inactive); in assay [2] it was 6.55% (inactive); in assay [3] it was 1.55% (inactive); in assay [4], 12.9% (inactive); in assay [5] it was 19.1% (inactive); in assay [6], 27.2% (inactive).

With `Oc1cc(Cl)c(O)c(Cl)c1`, the growth inhibition in assay [1] is 2.9% (inactive); in assay [2], -2.05% (inactive); in assay [3], 4.15% (inactive); in assay [4] it was -37.9% (inactive); in assay [5], -20.2% (inactive); in assay [6] it was -7.55% (inactive).

With `CC1(C)C2=CC[C@H]3[C@@H]4CC[C@H](O)[C@@]4(C)CC[C@@H]3[C@@]2(C)CC[C@@H]1O`, the growth inhibition was -2.6% (inactive) in assay [1]; -16.4% (inactive) in assay [2]; -4.75% (inactive) in assay [3]; -19.4% (inactive) in assay [4]; 5.35% (inactive) in assay [5]; -3.15% (inactive) in assay [6].

For `O=[N+]([O-])C(CO)C(CO)[N+](=O)[O-]` (stereo unspecified), the growth inhibition in assay [1] was -5.95% (inactive); in assay [2], -12.4% (inactive); in assay [3], -1% (inactive); in assay [4], -20.8% (inactive); in assay [5], -13% (inactive); in assay [6], -17.6% (inactive).

Regarding `CC(=O)OC1CC2(O)C(CCC3(C)C(c4ccc(=O)oc4)CCC32O)C2(C)C1=CC(O)C1OC12` (stereo unspecified), the growth inhibition was 3.95% (inactive) in assay [1]; 6.85% (inactive) in assay [2]; -12.4% (inactive) in assay [3]; -1.7% (inactive) in assay [4]; -2% (inactive) in assay [5]; -13.9% (inactive) in assay [6].
